Consider eight compounds from PubChem BioAssay (NCI).

Some test systems named below: HCT-15 colon; HT29 colon; SNB-75 CNS; SNB-19 CNS; U251 CNS; PC-3 prostate; SK-MEL-5 melanoma; UACC-62 melanoma; LOX IMVI melanoma; SK-MEL-28 melanoma; SK-MEL-2 melanoma; EKVX NSCLC; SN12C renal; UO-31 renal; TK-10 renal; ACHN renal; CAKI-1 renal; A498 renal; CCRF-CEM leukemia; MOLT-4 leukemia.
Holding throughout (assay): NCI-60 one-dose screen, 48 h (100 = growth as untreated, 0 = no growth, -100 = all killed)
What all share (conditions): 10 µM unless noted

Compounds without any hit were thinned out: in the full panel of roughly 83,000, 20% have a hit.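 Step 1: grow cells in 96-well plates. Step 2: add test compound at a single concentration. Step 3: incubate 48 h. Step 4: record percent growth.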 A number with no mark means an inactive call. Calls of active or inactive are those of the source. The calls were made as follows: active = growth percent below 10; inactive = the rest.

Regarding `COC(=O)c1ccc2nc(-c3cc4ccccc4n3C)n(CCCCOc3cc4c(cc3OC)C(=O)N3CCC[C@H]3C=N4)c2c1`, the growth is -19% (active) in the test with HCT-15 colon; -53.7% (active) in the test with HT29 colon; -79.5% (active) with SNB-75 CNS; 11.3% with SNB-19 CNS; 1.02% (active) in the test on U251 CNS; -6.81% (active) in the test with PC-3 prostate. For the same compound, the growth in the test with SK-MEL-5 melanoma is -75.6% (active); with UACC-62 melanoma it was -95.9% (active); in the test on LOX IMVI melanoma, -54.7% (active); in the test on SK-MEL-28 melanoma, -57.1% (active); with SK-MEL-2 melanoma, -40.3% (active); in the test with EKVX NSCLC, 10.8%. In addition, the growth is 3.64% (active) in the test on SN12C renal; -57.3% (active) with UO-31 renal; -17.7% (active) in the test with TK-10 renal; -5.96% (active) in the test with ACHN renal; -20.7% (active) in the test with CAKI-1 renal; -60.3% (active) in the test with A498 renal. The growth was -35.1% (active) in the test with CCRF-CEM leukemia and 3.44% (active) with MOLT-4 leukemia.

As to `COC(=O)CCCCN=Cc1c(O)c(O)c(C(C)C)c2cc(C)c(-c3c(C)cc4c(C(C)C)c(O)c(O)c(C=NCCCCC(=O)OC)c4c3O)c(O)c12`, the growth in the test on HCT-15 colon is 11.1%; in the test with HT29 colon, 4.56% (active); in the test with SNB-75 CNS it was 42.6%; with SNB-19 CNS, 17.6%; in the test on U251 CNS it was 11.1%; in the test with PC-3 prostate it was 12.1%. In addition, the growth in the test on SK-MEL-5 melanoma is 28.6%; in the test on UACC-62 melanoma, 33.5%; in the test with LOX IMVI melanoma, 17.4%; in the test on SK-MEL-28 melanoma it was 31.1%; in the test on SK-MEL-2 melanoma it was 17.3%; with EKVX NSCLC it was 14.4%. The growth in the test on SN12C renal is 16.1%; with UO-31 renal it was 14.7%; in the test with TK-10 renal, 12.6%; in the test on ACHN renal, 13.4%; with CAKI-1 renal it was 50.8%; in the test on A498 renal, 12.2%. The results for the growth in the test on CCRF-CEM leukemia and with MOLT-4 leukemia were 18.4% and 14.4%, respectively.

For `O=C(Cc1n[nH]c(=O)c2ccccc12)OCc1c(Cl)cccc1Cl`, the growth with HCT-15 colon is 43.6%; with HT29 colon, 51.4%; with SNB-75 CNS it was 90%; in the test with SNB-19 CNS, 105%; with U251 CNS, 54%; in the test with PC-3 prostate it was 80.5%. Moreover, the growth in the test with SK-MEL-5 melanoma was 56.9%; in the test on UACC-62 melanoma, 70.4%; in the test on LOX IMVI melanoma, 47.1%; in the test with SK-MEL-28 melanoma, 112%; in the test with SK-MEL-2 melanoma, 35.5%; with EKVX NSCLC, 154%. In addition, the growth with SN12C renal is 102%; in the test on UO-31 renal it was 103%; with TK-10 renal it was 99%; in the test on ACHN renal, 74.7%; in the test on CAKI-1 renal, 107%; in the test with A498 renal it was 91.3%. Besides, the growth in the test with CCRF-CEM leukemia was 61%; with MOLT-4 leukemia, 32.9%.

As for `CCc1c(C(=O)Nc2ccc3ccccc3c2)[nH]c(C)c1C(C)=O`, the growth in the test on HCT-15 colon is 79.1%; in the test on HT29 colon it was 93.7%; in the test on SNB-75 CNS it was 84.4%; in the test with SNB-19 CNS it was 110%; in the test with U251 CNS, 98.3%; in the test with PC-3 prostate, 74%. Further, the growth in the test with SK-MEL-5 melanoma was 77.4%; with UACC-62 melanoma it was 87.2%; in the test with LOX IMVI melanoma it was 96.3%; in the test on SK-MEL-28 melanoma, 97.8%; in the test with SK-MEL-2 melanoma, 87.9%; in the test on EKVX NSCLC, 84.3%. Also, the growth was 96.6% with SN12C renal; 86.8% in the test with UO-31 renal; 99.8% in the test with TK-10 renal; 98.6% with ACHN renal; 86.4% in the test on CAKI-1 renal; 80.2% in the test with A498 renal. The growth in the test with CCRF-CEM leukemia was 96.1%; in the test with MOLT-4 leukemia it was 68.5%.

`C=C1C(=O)O[C@H]2[C@H]1CC/C(COC(=O)NCc1cc(OC)c(OC)c(OC)c1)=C\CC[C@@]1(C)O[C@@H]21`: the growth was 42.3% with HCT-15 colon; 21.4% with HT29 colon; 83.8% with SNB-75 CNS; 72.8% with SNB-19 CNS; 81.3% in the test with U251 CNS; 66.1% in the test with PC-3 prostate. The growth was 95.2% in the test on SK-MEL-5 melanoma; 38.8% in the test with UACC-62 melanoma; 54.3% with LOX IMVI melanoma; 63.2% in the test with SK-MEL-28 melanoma; 73.8% with SK-MEL-2 melanoma; 75.8% in the test on EKVX NSCLC. Besides, the growth in the test with SN12C renal was 47.6%; in the test with UO-31 renal it was 70.6%; with TK-10 renal it was 51.6%; in the test on ACHN renal, 45.5%; with CAKI-1 renal, 54.1%; in the test with A498 renal, 109%. The growth was 6.67% (active) in the test on CCRF-CEM leukemia and 54.1% in the test with MOLT-4 leukemia.

For `CCNc1nc(N2CC(=O)Nc3cc(OC)ccc32)c2ccccc2n1`, the growth in the test with HCT-15 colon is 6.11% (active); in the test with HT29 colon, 0.723% (active); with SNB-75 CNS, 24.7%; in the test with SNB-19 CNS, 19.2%; in the test on U251 CNS it was 8.29% (active); in the test with PC-3 prostate it was 6.21% (active). The growth in the test with SK-MEL-5 melanoma is -81.6% (active); in the test on UACC-62 melanoma it was 9.13% (active); in the test with LOX IMVI melanoma, 20.5%; in the test on SK-MEL-28 melanoma, 45%; in the test with SK-MEL-2 melanoma, 31.6%; in the test on EKVX NSCLC, 12.8%. Further, the growth with SN12C renal was 27%; with UO-31 renal it was 15.6%; in the test on TK-10 renal, 21.3%; in the test with ACHN renal it was 8.34% (active); with CAKI-1 renal, 22.6%; with A498 renal, -11.4% (active). In addition, the values for the growth in the test on CCRF-CEM leukemia and in the test on MOLT-4 leukemia were 26.8% and 24.8%, respectively.

On to `CCC(c1cccc(Br)c1)C(C(=O)O)c1ccc(OC)cc1` (stereo not given), for which the growth with HCT-15 colon is 83.5%; in the test with HT29 colon it was 106%; in the test with SNB-75 CNS, 96%; in the test on SNB-19 CNS, 104%; in the test on U251 CNS it was 90.4%; in the test with PC-3 prostate, 90.2%. Moreover, the growth with SK-MEL-5 melanoma was 94.6%; in the test with UACC-62 melanoma, 82.9%; in the test with LOX IMVI melanoma it was 95.8%; with SK-MEL-28 melanoma, 95.8%; with SK-MEL-2 melanoma it was 103%; with EKVX NSCLC, 100%. The growth in the test on SN12C renal is 105%; in the test with UO-31 renal it was 90.9%; with TK-10 renal, 107%; with ACHN renal, 107%; in the test on CAKI-1 renal it was 93.2%; in the test with A498 renal it was 100%. Also, the growth is 110% in the test with CCRF-CEM leukemia and 111% in the test with MOLT-4 leukemia.

Consider `Cc1ccccc1C(=O)c1ccccc1C(=O)O`, for which the growth in the test on HCT-15 colon is 107%; in the test with HT29 colon it was 111%; in the test on SNB-75 CNS, 84.8%; in the test on SNB-19 CNS, 111%; in the test with U251 CNS it was 104%; in the test on PC-3 prostate it was 96.8%. Moreover, the growth was 104% with SK-MEL-5 melanoma; 104% with UACC-62 melanoma; 95.9% in the test with LOX IMVI melanoma; 109% in the test on SK-MEL-28 melanoma; 124% with SK-MEL-2 melanoma; 105% with EKVX NSCLC. Further, the growth with SN12C renal was 105%; in the test on UO-31 renal, 89.7%; with TK-10 renal, 96.5%; in the test on ACHN renal it was 111%; in the test on CAKI-1 renal, 88.8%; with A498 renal it was 126%. The growth with CCRF-CEM leukemia is 103%; in the test on MOLT-4 leukemia it was 99.5%.
